Assay results published in the supplement of paper PMC10849652.
About 7,900 targets were measured; listed, in parts, are those with a hit and a random draw of the rest. About 0.6% of all pairs of compound and target were hits.

Experiments:
Experiment in all cases: log2 fold change, soluble protein after heating vs DMSO (PISA); higher = thermal stabilisation; K562 cells, 10 uM, 30 min; active = over 0.2 and 3.5 SD of the protein, either way, in both replicates (recomputed)
[1] = compound: C1COCCN1CCN2C3=CC=CC=C3N=C2NC(=O)C4=CC(=CC=C4)[N+](=O)[O-] [IRAK-1-4 Inhibitor I]
In short: (§1)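 Thermal stability values are relative to control samples and come from duplicates. They are expressed as log2 fold changes. For measurement, K562 cells (2×10^6 cells/mL) received 10 μM compound for 30 min, and aliquots were heated for 3 min over 48°C-58°C, pooled, and extracted at 4°C in PBS with 0.5% NP-40. Soluble protein, the supernatant after 21,000xg for 90 min, was quantified by TMTpro 16plex LC-MS/MS with equalised channel sums.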

[2] = compound: C=CC(=O)N1CCC[C@@H](n2nc(-c3ccc(Oc4ccccc4)cc3)c3c(N)ncnc32)C1 [ibrutinib]
In short: as §1

[3] = compound: CC(=O)c1cnc2ccc(-c3cc(Cl)c(O)c(Cl)c3)nc2c1N[C@H]1CC[C@H](CN(C)C)CC1
In short: as §1

[4] = compound: CC(C)(C)Cn1c(N)nc2ccc(-c3[nH]c(C(C)(C)C)nc3-c3ccc(F)cc3)nc21 [ralimetinib]
In short: as §1

[5] = compound: CC(C)(O)CC(=O)NCCn1ccc2ncnc(Nc3ccc(Oc4cccc(C(F)(F)F)c4)c(Cl)c3)c21
In short: as §1

[6] = compound: CC(C)C1=C2N=C(C=C(N2N=C1)NCC3=CC=CC=C3)NCCCCCCN
In short: as §1

[7] = compound: CC(C)C[C@@H](C=O)NC(=O)[C@H](CC(C)C)NC(=O)[C@H](CC(C)C)NC(=O)OCc1ccccc1
In short: as §1

[8] = compound: CC(C)N(C[C@H]1O[C@@H](n2cnc3c(N)ncnc32)[C@H](O)[C@@H]1O)[C@H]1C[C@@H](CCc2nc3cc(C(C)(C)C)ccc3[nH]2)C1 [pinometostat]
In short: as §1

[9] = compound: CC1=C(C(CC(=O)N1)C2=CC=C(C=C2)C(F)(F)F)C(=O)NC3=C(C=C4C(=C3)C=NN4)F
In short: as §1

[10] = compound: CC1=C(C2=C(C=C1)C(=O)C3=CC=CC=C3N2CCCN)C
In short: as §1

Measured: log2 fold change

AK6 (UniProt Q9Y3D8)
Sequence of UniProt Q9Y3D8 (Q9Y3D8 whole entry, looked up): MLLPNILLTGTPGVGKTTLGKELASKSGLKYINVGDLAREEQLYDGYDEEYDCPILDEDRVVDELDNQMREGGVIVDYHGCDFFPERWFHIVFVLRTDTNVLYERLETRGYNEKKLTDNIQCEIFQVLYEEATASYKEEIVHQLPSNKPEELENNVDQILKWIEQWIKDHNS
inactive: [1] -0.051 | [2] -0.014 | [3] -0.132 | [4] 0.067 | [5] -0.175 | [6] -0.309 | [7] 0.039 | [8] 0.078 | [9] 0.061 | [10] 0.138

ARFGAP1 (UniProt Q8N6T3)
inactive: [1] -0.008 | [2] 0.005 | [3] -0.013 | [4] 0.07 | [5] -0.012 | [6] -0.11 | [7] -0.017 | [8] -0.027 | [9] 0.02 | [10] 0.002

AARSD1 isoform 3 (UniProt Q9BTE6)
inactive: [1] 0.002 | [2] -0.074 | [3] 0.029 | [4] -0.038 | [5] -0.017 | [6] -0.177 | [7] 0.069 | [8] -0.01 | [9] -0.027 | [10] -0.126

ARFGEF1 (UniProt Q9Y6D6)
inactive: [1] 0.016 | [2] -0.061 | [3] 0.036 | [4] 0.132 | [5] -0.018 | [6] 0.051 | [7] -0.019 | [8] 0.001 | [9] -0.065 | [10] 0.07

ALKBH5 (UniProt Q6P6C2)
inactive: [1] 0.015 | [2] 0.05 | [3] 0.053 | [4] 0.049 | [5] 0.025 | [6] 0.198 | [7] -0.016 | [8] -0.013 | [9] 0.029 | [10] 0.086

AURKA (UniProt O14965)
active: [3] 0.914
inactive: [1] -0.05 | [2] 0.193 | [4] 0.062 | [5] -0.056 | [6] -0.128 | [7] 0.16 | [8] 0.033 | [9] 0.001 | [10] 0.059

ARAF (UniProt P10398)
inactive: [1] 0.011 | [2] 0.005 | [3] -0.13 | [4] 0.097 | [5] -0.064 | [6] -0.056 | [7] 0.021 | [8] 0.043 | [9] -0.018 | [10] 0.041

BLVRB (UniProt P30043)
Sequence of UniProt P30043 (P30043 whole entry, looked up): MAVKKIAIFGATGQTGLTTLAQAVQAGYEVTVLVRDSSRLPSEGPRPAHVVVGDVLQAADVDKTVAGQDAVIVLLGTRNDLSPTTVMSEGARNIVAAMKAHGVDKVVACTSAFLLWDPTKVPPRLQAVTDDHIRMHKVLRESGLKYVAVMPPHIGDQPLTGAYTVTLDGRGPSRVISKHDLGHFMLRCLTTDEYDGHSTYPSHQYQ
inactive: [1] 0.075 | [2] 0.037 | [3] 0.154 | [4] 0.056 | [5] -0.019 | [6] -0.048 | [7] -0.037 | [8] -0.005 | [9] -0.046 | [10] 0.059

AAMP (UniProt Q13685)
inactive: [1] 0.007 | [2] 0.023 | [3] 0.064 | [4] 0.031 | [5] 0.04 | [6] -0.051 | [7] -0.02 | [8] 0.007 | [9] 0
active: [10] 0.225

ARL6IP6 (UniProt Q8N6S5)
active: [4] 0.413
inactive: [1] 0.12 | [2] 0.056 | [3] 0.168 | [5] 0 | [6] -0.049 | [7] -0.199 | [8] 0.069 | [9] -0.014 | [10] 0.02

BRIX1 (UniProt Q8TDN6)
active: [10] -1.43
inactive: [1] -0.1 | [2] -0.011 | [3] 0.021 | [4] 0.133 | [5] 0.091 | [6] 0.137 | [7] 0.041 | [8] 0.361 | [9] -0.051

ATP11A (UniProt P98196)
inactive: [1] -0.003 | [2] 0.007 | [3] 0.018 | [4] 0 | [5] -0.026 | [6] 0.073 | [7] 0.052 | [8] 0.004 | [9] 0.05 | [10] 0.036

AIP (UniProt O00170)
inactive: [1] 0 | [2] -0.047 | [3] 0.007 | [4] 0.006 | [5] -0.094 | [6] -0.074 | [7] -0.018 | [8] -0.027 | [9] -0.035 | [10] -0.026

AAR2 (UniProt Q9Y312)
Sequence of UniProt Q9Y312 (Q9Y312 whole entry, looked up): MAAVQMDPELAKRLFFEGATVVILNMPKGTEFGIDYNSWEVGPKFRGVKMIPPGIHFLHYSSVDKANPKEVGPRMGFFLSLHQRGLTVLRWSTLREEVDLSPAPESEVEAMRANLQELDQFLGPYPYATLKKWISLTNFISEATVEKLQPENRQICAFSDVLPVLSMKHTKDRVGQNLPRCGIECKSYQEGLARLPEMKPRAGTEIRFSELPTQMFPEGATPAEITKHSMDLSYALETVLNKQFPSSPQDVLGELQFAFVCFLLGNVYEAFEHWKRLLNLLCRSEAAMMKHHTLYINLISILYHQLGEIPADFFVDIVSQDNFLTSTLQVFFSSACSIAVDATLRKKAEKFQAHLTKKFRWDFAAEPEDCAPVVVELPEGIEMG
inactive: [1] 0.039 | [2] 0.02 | [3] 0.021 | [4] -0.002 | [5] -0.062 | [6] -0.012 | [7] 0.104 | [8] 0.024 | [9] -0.074 | [10] -0.035

ADRM1 (UniProt Q16186)
Sequence of UniProt Q16186 (Q16186 whole entry, looked up): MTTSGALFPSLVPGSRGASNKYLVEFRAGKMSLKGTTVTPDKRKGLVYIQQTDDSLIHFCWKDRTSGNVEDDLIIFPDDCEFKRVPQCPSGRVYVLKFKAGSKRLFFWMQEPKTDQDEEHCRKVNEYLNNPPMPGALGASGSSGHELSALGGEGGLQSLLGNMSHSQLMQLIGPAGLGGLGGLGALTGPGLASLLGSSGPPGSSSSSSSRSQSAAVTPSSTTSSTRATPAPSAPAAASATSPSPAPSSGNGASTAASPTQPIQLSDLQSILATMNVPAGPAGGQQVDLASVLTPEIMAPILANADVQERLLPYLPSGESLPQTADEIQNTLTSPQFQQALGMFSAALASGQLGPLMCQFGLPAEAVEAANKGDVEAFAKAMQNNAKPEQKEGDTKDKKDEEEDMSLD
inactive: [1] -0.096 | [2] -0.111 | [3] 0.033 | [4] 0.065 | [5] -0.077 | [6] -0.005 | [7] -0.064 | [8] 0.015 | [9] -0.022 | [10] 0.04

AFDN isoform 5 (UniProt P55196)
inactive: [1] -0.018 | [2] -0.012 | [3] -0.19 | [4] -0.002 | [5] -0.125 | [6] -0.082 | [7] 0.01 | [8] 0.004 | [9] 0.007 | [10] 0.049

ATAD1 (UniProt Q8NBU5)
Sequence of UniProt Q8NBU5 (Q8NBU5 whole entry, looked up): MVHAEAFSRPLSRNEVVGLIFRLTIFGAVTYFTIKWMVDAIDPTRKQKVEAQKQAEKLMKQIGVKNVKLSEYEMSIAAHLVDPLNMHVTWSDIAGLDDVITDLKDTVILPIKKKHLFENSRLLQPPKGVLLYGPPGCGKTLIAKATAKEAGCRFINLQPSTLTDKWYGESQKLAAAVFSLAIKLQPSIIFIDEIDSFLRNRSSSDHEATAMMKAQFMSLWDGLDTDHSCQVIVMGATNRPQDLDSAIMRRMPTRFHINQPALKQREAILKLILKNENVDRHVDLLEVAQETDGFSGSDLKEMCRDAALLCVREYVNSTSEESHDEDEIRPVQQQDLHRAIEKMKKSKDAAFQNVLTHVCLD
inactive: [1] -0.007 | [2] 0.011 | [3] -0.081 | [5] -0.083 | [6] -0.077 | [7] 0.038 | [8] 0.041 | [9] -0.083 | [10] 0.054
active: [4] 0.238

AFDN isoform 1 (UniProt P55196)
inactive: [1] -0.046 | [2] -0.015 | [3] -0.102 | [4] -0.12 | [5] -0.048 | [6] -0.001 | [7] 0.002 | [8] -0.072

ALDH18A1 (UniProt P54886)
Sequence of UniProt P54886 (P54886 whole entry, looked up): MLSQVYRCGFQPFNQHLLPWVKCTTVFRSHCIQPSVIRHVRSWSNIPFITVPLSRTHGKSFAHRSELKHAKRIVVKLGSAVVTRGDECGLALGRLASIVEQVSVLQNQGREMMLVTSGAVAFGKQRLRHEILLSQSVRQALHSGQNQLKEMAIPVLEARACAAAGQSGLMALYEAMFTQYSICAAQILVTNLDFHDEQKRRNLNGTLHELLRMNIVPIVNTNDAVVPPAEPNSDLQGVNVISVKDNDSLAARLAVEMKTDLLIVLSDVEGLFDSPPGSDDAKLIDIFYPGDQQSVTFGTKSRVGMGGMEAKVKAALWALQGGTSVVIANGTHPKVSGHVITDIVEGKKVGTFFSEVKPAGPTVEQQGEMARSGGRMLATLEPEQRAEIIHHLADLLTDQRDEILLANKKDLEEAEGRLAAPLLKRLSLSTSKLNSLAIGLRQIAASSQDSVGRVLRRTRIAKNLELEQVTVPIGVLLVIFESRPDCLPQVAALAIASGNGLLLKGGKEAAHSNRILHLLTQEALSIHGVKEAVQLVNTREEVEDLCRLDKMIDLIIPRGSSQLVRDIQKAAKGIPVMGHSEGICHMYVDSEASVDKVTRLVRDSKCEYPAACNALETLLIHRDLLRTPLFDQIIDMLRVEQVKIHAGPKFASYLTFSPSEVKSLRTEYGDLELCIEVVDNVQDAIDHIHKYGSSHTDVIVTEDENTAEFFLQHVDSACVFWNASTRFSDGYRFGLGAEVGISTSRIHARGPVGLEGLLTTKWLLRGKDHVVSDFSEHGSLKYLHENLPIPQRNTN
inactive: [1] 0 | [2] -0.098 | [3] 0 | [4] -0.057 | [6] -0.269 | [7] 0 | [8] -0.053 | [9] -0.059 | [10] 0.184
active: [5] -0.497

BAD (UniProt Q92934)
inactive: [1] 0.057 | [2] 0.024 | [3] -0.061 | [4] -0.054 | [5] 0.077 | [6] -0.04 | [7] -0.041 | [8] 0.012 | [9] 0.065

ALG11 (UniProt Q2TAA5)
Sequence of UniProt Q2TAA5 (Q2TAA5 whole entry, looked up): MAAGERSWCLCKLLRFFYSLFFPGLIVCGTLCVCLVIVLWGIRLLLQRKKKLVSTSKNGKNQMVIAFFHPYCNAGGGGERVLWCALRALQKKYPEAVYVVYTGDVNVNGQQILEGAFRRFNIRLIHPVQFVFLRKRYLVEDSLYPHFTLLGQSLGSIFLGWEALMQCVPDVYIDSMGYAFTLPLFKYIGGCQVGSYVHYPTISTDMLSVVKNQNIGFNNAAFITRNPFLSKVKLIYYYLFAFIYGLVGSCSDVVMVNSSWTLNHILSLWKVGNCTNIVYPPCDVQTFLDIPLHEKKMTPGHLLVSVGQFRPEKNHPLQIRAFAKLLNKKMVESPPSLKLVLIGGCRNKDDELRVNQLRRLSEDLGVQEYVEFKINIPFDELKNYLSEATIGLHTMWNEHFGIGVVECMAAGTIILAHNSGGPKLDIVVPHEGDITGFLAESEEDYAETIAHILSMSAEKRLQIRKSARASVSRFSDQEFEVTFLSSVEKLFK
inactive: [1] 0.003 | [2] 0.09 | [3] 0.053 | [4] -0.014 | [5] -0.112 | [6] 0.037 | [7] -0.064 | [8] 0.032 | [9] 0.002
active: [10] 0.23

ADD3 (UniProt Q9UEY8)
Sequence of UniProt Q9UEY8 (Q9UEY8 whole entry, looked up): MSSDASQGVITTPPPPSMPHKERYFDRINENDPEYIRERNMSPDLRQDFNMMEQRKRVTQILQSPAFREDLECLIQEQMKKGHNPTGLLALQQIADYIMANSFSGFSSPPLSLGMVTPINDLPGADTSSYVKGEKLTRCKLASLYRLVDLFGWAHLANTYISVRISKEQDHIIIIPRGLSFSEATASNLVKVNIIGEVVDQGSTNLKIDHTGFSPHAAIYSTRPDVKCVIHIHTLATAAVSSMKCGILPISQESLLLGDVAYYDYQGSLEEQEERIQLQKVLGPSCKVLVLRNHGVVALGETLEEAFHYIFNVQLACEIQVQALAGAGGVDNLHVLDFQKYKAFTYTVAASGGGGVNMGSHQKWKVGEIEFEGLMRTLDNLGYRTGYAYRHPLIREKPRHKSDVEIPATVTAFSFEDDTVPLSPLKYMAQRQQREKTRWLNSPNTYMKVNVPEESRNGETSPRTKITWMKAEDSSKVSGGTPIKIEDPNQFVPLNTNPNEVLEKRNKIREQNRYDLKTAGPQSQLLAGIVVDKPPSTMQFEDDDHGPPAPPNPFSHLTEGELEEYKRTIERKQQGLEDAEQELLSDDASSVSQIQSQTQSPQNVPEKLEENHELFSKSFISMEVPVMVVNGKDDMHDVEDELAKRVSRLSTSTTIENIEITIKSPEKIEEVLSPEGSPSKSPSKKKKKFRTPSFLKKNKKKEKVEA
inactive: [1] 0.063 | [2] 0.025 | [4] -0.011 | [5] 0.008 | [6] 0.097 | [7] 0.018 | [8] -0.034 | [9] 0.019 | [10] 0.014
active: [3] -0.29

ADAM15 (UniProt Q13444)
Sequence of UniProt Q13444 (Q13444 whole entry, looked up): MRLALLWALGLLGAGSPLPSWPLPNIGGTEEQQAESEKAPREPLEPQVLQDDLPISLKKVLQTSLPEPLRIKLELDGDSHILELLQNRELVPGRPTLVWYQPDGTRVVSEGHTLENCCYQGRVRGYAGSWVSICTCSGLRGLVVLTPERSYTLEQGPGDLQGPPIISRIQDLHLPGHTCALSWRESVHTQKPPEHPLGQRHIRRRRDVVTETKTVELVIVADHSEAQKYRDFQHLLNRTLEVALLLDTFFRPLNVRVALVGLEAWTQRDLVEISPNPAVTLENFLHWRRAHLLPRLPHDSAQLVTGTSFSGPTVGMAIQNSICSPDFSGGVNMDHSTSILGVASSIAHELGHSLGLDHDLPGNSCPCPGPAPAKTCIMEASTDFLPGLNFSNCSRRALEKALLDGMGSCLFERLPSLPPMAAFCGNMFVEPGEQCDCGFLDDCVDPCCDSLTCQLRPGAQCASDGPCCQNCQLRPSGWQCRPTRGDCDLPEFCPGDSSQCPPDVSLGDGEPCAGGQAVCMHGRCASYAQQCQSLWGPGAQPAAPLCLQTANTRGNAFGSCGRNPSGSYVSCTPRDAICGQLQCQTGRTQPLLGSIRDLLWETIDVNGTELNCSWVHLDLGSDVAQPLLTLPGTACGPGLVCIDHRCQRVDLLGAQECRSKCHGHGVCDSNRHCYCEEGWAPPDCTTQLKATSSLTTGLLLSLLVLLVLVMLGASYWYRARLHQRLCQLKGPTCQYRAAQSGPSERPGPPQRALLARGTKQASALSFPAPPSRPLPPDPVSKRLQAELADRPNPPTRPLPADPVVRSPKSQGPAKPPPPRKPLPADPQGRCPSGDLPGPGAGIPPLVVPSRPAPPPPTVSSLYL
inactive: [1] -0.026 | [2] 0.045 | [3] -0.199 | [4] 0.024 | [5] 0.008 | [6] 0.14 | [7] 0.053 | [8] 0.046 | [9] 0.027 | [10] 0.033

AFG1L (UniProt Q8WV93)
inactive: [1] 0.014 | [2] -0.016 | [3] -0.135 | [4] -0.134 | [5] -0.091 | [7] 0.146 | [8] 0.023 | [9] 0.057 | [10] -0.056
active: [6] -0.385

BCCIP isoform 2 (UniProt Q9P287)
inactive: [1] 0.013 | [2] -0.025 | [3] 0.008 | [4] -0.048 | [5] 0.012 | [6] 0.008 | [7] -0.012 | [8] 0.029 | [9] -0.012 | [10] 0.077

AMD1 (UniProt P17707)
active: [4] -0.307
inactive: [1] -0.018 | [2] -0.043 | [3] -0.086 | [5] -0.031 | [6] -0.073 | [7] 0.276 | [8] -0.025 | [9] 0.04 | [10] 0.051

ADD1 isoform 3 (UniProt P35611)
inactive: [1] 0.048 | [2] 0.011 | [4] -0.068 | [5] -0.008 | [6] 0.038 | [7] -0.003 | [8] -0.001 | [9] -0.004 | [10] 0.008
active: [3] -0.274

ARFGAP2 (UniProt Q8N6H7)
Sequence of UniProt Q8N6H7 (Q8N6H7 whole entry, looked up): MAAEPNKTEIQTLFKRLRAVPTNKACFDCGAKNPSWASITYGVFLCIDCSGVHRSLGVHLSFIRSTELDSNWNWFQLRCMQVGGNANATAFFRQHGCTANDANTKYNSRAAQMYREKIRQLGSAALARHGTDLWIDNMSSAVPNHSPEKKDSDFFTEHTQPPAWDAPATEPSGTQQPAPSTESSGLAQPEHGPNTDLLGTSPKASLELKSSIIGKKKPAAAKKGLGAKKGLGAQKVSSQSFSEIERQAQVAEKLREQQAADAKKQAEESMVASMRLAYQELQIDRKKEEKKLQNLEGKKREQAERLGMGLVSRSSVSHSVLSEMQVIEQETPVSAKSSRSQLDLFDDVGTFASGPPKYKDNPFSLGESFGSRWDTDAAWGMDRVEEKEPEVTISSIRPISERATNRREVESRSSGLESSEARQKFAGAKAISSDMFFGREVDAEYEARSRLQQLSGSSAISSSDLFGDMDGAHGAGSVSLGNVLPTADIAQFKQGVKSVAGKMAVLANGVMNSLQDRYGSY
inactive: [1] -0.016 | [2] -0.064 | [3] -0.014 | [4] -0.001 | [5] -0.032 | [6] 0.062 | [7] -0.005 | [8] 0.046 | [9] -0.006 | [10] 0.005

ATP6V0A1 isoform 3 (UniProt Q93050)
inactive: [1] -0.068 | [2] 0 | [3] -0.033 | [4] 0.087 | [5] 0.019 | [7] 0.125 | [8] 0.198 | [9] 0.067 | [10] 0.011
active: [6] -0.463

ASH2L (UniProt Q9UBL3)
inactive: [1] -0.022 | [2] -0.048 | [3] -0.046 | [4] 0.004 | [5] -0.018 | [6] 0.016 | [7] -0.004 | [8] -0.013 | [9] -0.013 | [10] -0.044
